Measured values taken from the supplement of paper PMC8007513.
Counter-ions that a name gives are not always drawn. ± gives the standard error. The whole screen tested about 1,300 compounds, of which about 75 (6%) showed an effect of 50% or more. The entries come from a sample that favours strong results as a whole.

System: Trichoderma virens ATCC 9645
Experiment: growth yield (OD600) relative to untreated control; higher = less growth inhibition
Conditions: compound concentration: 100 uM
Outline: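 For each 96-well plate, 100 μl aliquots were prepared with Trichoderma virens ATCC 9645 spores suspended at 15,000 spores ml^−1 in potato dextrose broth. The spores had been harvested from potato dextrose agar plates after 7 days. Library compounds were present at 100 μM final, some wells also receiving a biocide at 200 ng ml^−1, and plates were grown at 30 °C with OD600 read on a BioTek EL800 at 40 h and 72 h. Reported growth, relative to the control lacking both agents, is the mean of duplicate screens.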

Structure (SMILES) | growth yield (40 h) [%] | growth yield (72 h) [%]
COc1cc2nc(N(C)CCCNC(=O)C3CCCO3)nc(N)c2cc1OC (centres undefined) [Alfuzosin hydrochloride] | 104.7 ± 0.79 | 105 ± 3.6
CO[C@H]1/C=C/O[C@@]2(C)Oc3c(C)c(O)c4c(O)c(c(/C=N/N5CCN(C6CCCC6)CC5)c(O)c4c3C2=O)NC(=O)/C(C)=C\C=C\[C@H](C)[C@H](O)[C@@H](C)[C@@H](O)[C@@H](C)[C@H](OC(C)=O)[C@@H]1C [Rifapentine] | 84.5 | 94
Clc1ccc(CO/N=C(\Cn2ccnc2)c2ccc(Cl)cc2Cl)c(Cl)c1 [Oxiconazole Nitrate] | 1.59 ± 1.6 | 0.839 ± 0.84
CC(Oc1c(Cl)cccc1Cl)C1=NCCN1 (stereo not drawn) [Lofexidine] | 104 ± 1.3 | 105 ± 1.1
CC(=O)Nc1ccc(CC(=O)O)cc1 [Actarit] | 106 ± 5.4 | 102 ± 3.4
CC(C)(C)NC(=O)[C@H]1CC[C@H]2[C@@H]3CC[C@H]4NC(=O)C=C[C@]4(C)[C@H]3CC[C@]12C [Finasteride] | 84 ± 5.9 | 81.1 ± 2
C#C[C@]1(OC(C)=O)CC[C@H]2[C@@H]3CCC4=CC(=NO)CC[C@@H]4[C@H]3CC[C@@]21CC (mixture of isomers) [Norgestimate] | 117 ± 3.3 | 112 ± 3.9
OCCN1CCN(CCCN2c3ccccc3Sc3ccc(Cl)cc32)CC1 [Perphenazine] | 59.1 ± 5.1 | 113 ± 14
CN[C@@H]1[C@H](O[C@H]2[C@H](O[C@H]3[C@H](O)[C@@H](O)[C@H](NC(=N)N)[C@@H](O)[C@@H]3NC(=N)N)O[C@@H](C)[C@]2(O)CO)O[C@@H](CO)[C@H](O)[C@H]1O [Dihydrostreptomycin sulfate] | 96.9 | 98
CC(C)[C@H](N)C(=O)OCCOCn1cnc2c(=O)nc(N)[nH]c21 [Valacyclovir hydrochloride] | 102 | 103
N[C@@H](Cc1cc(I)c(Oc2ccc(O)c(I)c2)c(I)c1)C(=O)O [Liothyronine] | 91.3 ± 3.3 | 97.3 ± 1.1
N[C@@H](C(=O)N[C@@H]1C(=O)N2C(C(=O)O)=C(Cl)CS[C@H]12)c1ccccc1 [Cefaclor hydrate] | 96.1 ± 4.6 | 96.9 ± 4.2
Cc1ncc(CO)c(CO)c1O [Pyridoxine hydrochloride] | 101.5 ± 0.16 | 103.3 ± 0.52
CCOCCn1c(N2CCCN(C)CC2)nc2ccccc21 [Emedastine] | 98.96 ± 0.16 | 96.9 ± 2.7
CC[N+](CC)(CC)CCC(O)(c1ccccc1)C1CCCCC1 (centres undefined) [Tridihexethyl chloride] | 103 ± 6.3 | 101 ± 4.5
CC(=O)[C@H]1CC[C@H]2[C@@H]3C=CC4=CC(=O)CC[C@@]4(C)[C@@H]3CC[C@]12C [Dydrogesterone] | 78.3 ± 1.1 | 79.9 ± 2.1
Nc1ncnc2c1ncn2C1OC(COP(=O)(O)O)C(O)C1O (stereo not drawn) [Adenosine 5'-monophosphate monohydrate] | 106 ± 1.3 | 107 ± 3.6
CCOC(=O)N1CCC(=C2c3ccc(Cl)cc3CCc3cccnc32)CC1 [Loratadine] | 19.2 ± 12 | 73.6
CCC1NC(=O)c2cc(S(N)(=O)=O)c(Cl)cc2N1 (stereo not drawn) [Quinethazone] | 114 ± 1.4 | 107 ± 1.1
CCC(=O)OCC(=O)[C@@]1(OC(=O)CC)[C@@H](C)C[C@H]2[C@@H]3CCC4=CC(=O)C=C[C@]4(C)[C@@]3(Cl)[C@@H](O)C[C@@]21C [Beclomethasone dipropionate] | 103 ± 7.8 | 98.7 ± 3
CN(C)/N=N/c1[nH]cnc1C(N)=O [Dacarbazine] | 95.6 ± 1.9 | 98 ± 3.4

Structure (SMILES) | growth yield (40 h) [%] | growth yield (72 h) [%]
COc1ccc(C(=O)c2ccccc2O)c(O)c1 [Dioxybenzone] | 22.2 | 45.1 ± 2.7
CC(=O)c1ccc2c(c1)N(CCCN(C)C)c1ccccc1S2 [Acetopromazine maleate salt] | 109 ± 5.9 | 111 ± 4.1
COc1ncnc(NS(=O)(=O)c2ccc(N)cc2)c1OC [Sulfadoxine] | 91 ± 9.4 | 101 ± 2.6
CCCCOc1cc(C(=O)NCCN(CC)CC)c2ccccc2n1 [Dibucaine] | 101.02 ± 1e-14 | 98.37 ± 0.21
CNC(=O)c1c(I)c(C(=O)NCC(=O)Nc2c(I)c(C(=O)O)c(I)c(C(=O)NCCO)c2I)c(I)c(N(C)C(C)=O)c1I [Ioxaglic acid] | 105 ± 5.2 | 101 ± 2.2
CCOC1O[C@H]([C@@H](COCc2ccccc2)OCc2ccccc2)[C@H](OCc2ccccc2)[C@H]1O (some centres undefined) [Tribenoside] | 90.2 ± 6 | 87.2 ± 6.2
Oc1c(I)cc(Cl)c2cccnc12 [Clioquinol] | 18.3 ± 7.8 | 12.9 ± 5.3
COc1ccc(C(=O)c2ccccc2)c(O)c1 [Oxybenzone] | 53.8 ± 4.3 | 62.9
Cc1ccc(O)c([C@H](CCN(C(C)C)C(C)C)c2ccccc2)c1 [Tolterodine tartrate] | 96.7 ± 2.7 | 97.95 ± 0.42
CCCCCCCCCCCCCCCC[N+](C)(C)CCN(Cc1ccc(OC)cc1)c1ncccn1 [Thonzonium bromide] | 0 | 0
CC(=O)Oc1cc(C(F)(F)F)ccc1C(=O)O [Triflusal] | 94.5 ± 2.4 | 91.77 ± 0.32
CC(C)NCC(O)c1ccc2ccccc2c1 (centres undefined) [Pronethalol hydrochloride] | 98.6 ± 2.1 | 99.3 ± 2
CCCCC(CC)CNC(=N)NC(=N)NCCCCCCNC(=N)NC(=N)NCC(CC)CCCC (centres undefined) [Alexidine dihydrochloride] | 1.91 ± 0.32 | 1.89 ± 0.63
COc1ccnc(C[S+]([O-])c2nc3cc(OC(F)F)ccc3[nH]2)c1OC (centres undefined) [Pantoprazole sodium] | 88.2 ± 6.2 | 94 ± 3.8
N=C(N)NCCN1CCCCCCC1 [Guanethidine sulfate] | 99.6 ± 1.1 | 100.79 ± 0.1
CCC1(c2ccccc2)NC(=O)N(C)C1=O (centres undefined) [Mephenytoin] | 110 ± 4.9 | 102 ± 4.5
CC(CN(C)C)C(C)(O)Cc1ccc(Cl)cc1 (centres undefined) [Clobutinol hydrochloride] | 105 ± 3.5 | 104 ± 2.5
CCCOc1ccccc1-c1nc2[nH]nnc2c(=O)[nH]1 [Zaprinast] | 99.1 | 106 ± 1.1
COc1ccc(OC)c(C(O)CNC(=O)CN)c1 (stereo not drawn) [Midodrine hydrochloride] | 101.8 ± 0.16 | 105 ± 0.73
Clc1ccc(CSC(Cn2ccnc2)c2ccc(Cl)cc2Cl)cc1 (centres undefined) [Sulconazole nitrate] | 2.22 ± 0.64 | 1.78 ± 0.52
CN1[C@@H]2CC[C@H]1C[C@@H](OC(c1ccccc1)c1ccccc1)C2 [Benztropine mesylate] | 105 ± 3.6 | 102 ± 1.7
